# This is part of a sample that, as a whole, favours compounds with a hit. Of some 83,000 tested, about 20% had one in any assay.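 Single-concentration screen, 48 h exposure, 96-well plates. Endpoint: percent growth. Below 10 = active.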 Values without a mark were called inactive. The source made the active and inactive calls.
# System: SK-OV-3 ovarian
# Assay: NCI-60 one-dose screen, 48 h (100 = growth as untreated, 0 = no growth, -100 = all killed)
# Settings: 10 µM unless noted
# Protocol: Growth inhibition of the SK-OV-3 human tumor cell line is measured as a screen for anti-cancer activity. Cells are grown in 96 well plates and exposed to the test compound for 48 hours. Compounds are tested at a single concentration, which is 10^-5 M for most compounds. The reported endpoint is percent growth (GI% or GIPRCNT), where numbers from 0 - 100% represent growth inhibition, and numbers from -100% - 0 represent cell death. For example, a value of 40 represents 60% growth inhibition. A value of 0 means no net growth occurred over the course of the experiment. A value of -40 indicates 40% of cells at the beginning of the experiment died by the end of the experiment. A value of -100 means all cells are dead at the end of the experiment.
# NCI-60 Human Tumor Cell Lines Screen was performed using the standard one-dose NCI protocol, which is described in more detail at https://dtp.cancer.gov/discovery_development/nci-60/default.htm.
# Compounds with GIPRCNT values below 10 were considered active. Activity score was based on GIPRCNT using the following formula: […]
# Score is 0 for GIPRCNT values of 100 or above, 50 for GIPRCNT values of 0, and 100 for GIPRCNT values of -100.
row,Compound,growth
1,COc1ccc([C@H]2[C@H](O)C(=O)N2c2cc(OC)c(OC)c(OC)c2)cc1,37.7%
2,CS(=O)(=O)c1nccc(-c2c(-c3ccc(F)c(OCCc4ccc(F)cc4)c3)nc3sccn23)n1,84.5%
3,COc1cc2c3c(n(CCCNC4CCC4)c(=O)c2cc1OC)-c1cc2c(cc1C3=O)OCO2,23.4%
4,Cn1c2ccc(Br)cc2c2c3c(c4c5cc(F)ccc5oc4c21)C(=O)N(O)C3=O,90.2%
5,C/C(=N/Nc1nc(N/N=C(/C)c2ccc([N+](=O)[O-])cc2)nc(N2CCOCC2)n1)c1ccc([N+](=O)[O-])cc1,113%
6,CC(=O)Nc1nc2c(s1)C1=CC[C@H]3[C@@H]4CC[C@H](C(C)=O)[C@@]4(C)CC[C@@H]3[C@@]1(C)CC2,59.9%
7,CC1(C)CC[C@]2(C(=O)O)CC[C@]3(C)C(=CCC4[C@@]5(C)C[C@@H](O)[C@@H]6OC(c7cccc([N+](=O)[O-])c7)OC[C@@]6(C)C5CC[C@]43C)C2C1 (stereo not given in full),105%
8,CNC(=O)c1cc(Oc2ccc3nc(NC(=O)c4cc(C)cc(C)c4)sc3c2)ccn1,97.4%
9,CC1(C)CC[C@]2(C(=O)N3CCCN(CC#N)CC3)CC[C@]3(C)C(=CC[C@@H]4[C@@]5(C)CC[C@H](O)C(C)(C)[C@@H]5CC[C@]43C)[C@H]2C1,83.7%
10,COc1cc2c3c(n(CCCN4CCC[C@H]4C(N)=O)c(=O)c2cc1OC)-c1cc2c(cc1C3=O)OCO2,-22.7% (active)
11,COc1ccc(Cn2cc3c(c2-c2cc(OC)c(OC)c(OC)c2)CCCc2cnoc2-3)cc1N,65.6%
12,CC(=O)c1sc(Nc2cccc(Nc3nc(C)c(C)s3)c2)nc1C,25.8%
13,COc1cc(/C=N/n2cnc3oc(-c4ccccc4)cc3c2=N)cc(CN2CCCC2)c1O,93.9%
14,NS(=O)(=O)c1ccc(Nc2nc(N/N=C/c3ccc(F)cc3)nc(Nc3ccccc3)n2)cc1,71.2%
15,COc1ccc(-c2nc3cc(Cl)c(Cl)cc3n2CC(=O)N=Nc2c(O)[nH]c3ccc(Cl)cc23)cc1,52.5%
16,COc1cc(C2CC(c3ccc(Nc4nc(NCCO)nc(Nc5ccc(Cl)cc5)n4)cc3)=Nc3c(N)nc(N)nc3N2)cc(OC)c1OC (stereo not given),125%
17,C#C[C@]1(O)CC[C@H]2[C@@H]3CC=C4c5sc(Nc6nc(C)cc(OC)n6)nc5CC[C@]4(C)[C@H]3CC[C@@]21C,47.5%
18,CCCC(=O)NC(c1cccnc1)c1ccc2c(C)ccnc2c1O (stereo not given),19.7%
19,COCCOc1ccc(-c2csc(NC(=O)CN3CCN(CCO)CC3)n2)cc1NS(=O)(=O)c1cccc2c(N(C)C)cccc12,92.9%
20,COc1ccc(N2C(=O)c3cc(OC)c(OC)cc3NC2SCc2ccccc2)cc1 (stereo not given),112%

row,Compound,growth
1,CCc1ccc(NC(=O)N[C@@H](Cc2cc(F)cc(F)c2)C(=O)N[C@@H]2C(=O)N3CCC[C@H]3C(=O)N3CCO[C@H](C)[C@H]3C(=O)N[C@@H](CO)C(=O)N3C[C@H](C)C[C@H]3C(=O)O[C@H]2C)c(F)c1,26.3%
2,COc1ccc([C@@H]2[C@@H](O)C(=O)N2c2cc(OC)c(OC)c(OC)c2)cc1Cl,23.9%
3,O=S(=O)(Nc1ccc2c(c1)OC(F)(F)O2)c1ccc(-c2cnc(C3CC3)o2)cc1,65.6%
4,Cc1nn(-c2ccc(Br)cc2)c2nc(CCl)[nH]c(=O)c12,106%
5,Cc1cc(=O)n2nc(-c3cn(C)c4ccc(Cl)cc34)sc2n1,84.3%
6,Cc1ccc(-c2nnc3sc(C4=Cc5ccccc5OC=C4)nn23)cc1,118%
7,CC[C@H](C)[C@H]1NC(=O)[C@@H]([C@H](O)C(C)C)NC(=O)[C@@H](C)N(C)C(=O)[C@H](C)N(C)C(=O)[C@H](CC(C)C)NC(=O)[C@H](CC(C)C)N(C)C(=O)[C@H](C)N(C)C1=O,-9.12% (active)
8,CC1=CC(=O)CC(C)(C)[C@@]1(O)/C=C/C(C)=C\C(=O)O,-22% (active)
9,C/C(=C(/c1ccc(O)cc1)c1ccc(OCCN2CCCCCC2)cc1)c1ccccc1,76.1%
10,CC1(C)CC[C@]2(C(=O)N3CCCNCC3)CC[C@]3(C)C(=CC[C@@H]4[C@@]5(C)CCC(=O)C(C)(C)[C@@H]5CC[C@]43C)[C@H]2C1,115%
11,COc1ccc(/C=C/C(=O)c2nnn(-c3ccc(Br)cc3)c2C)cc1OC,90.3%
12,Oc1ccc(CSc2nnc(-c3ccncc3)o2)c2cccnc12,4.05% (active)
13,O=C1NC(=O)/C(=C/c2ccc(OCc3cc4ccccc4nc3Cl)cc2)S1,109%
14,O=C(Nc1cc(F)cc2cccnc12)c1cnc(N2CCOCC2)cn1,95.2%
15,Oc1ccccc1-c1nnc(SCc2ccc(O)c3ncccc23)o1,19.5%
16,COc1cc(/C=C/C(=O)c2ccc(NC(=O)COc3cccc4cccnc34)cc2)cc(OC)c1OC,118%
17,O=C1Nc2cc(OC(F)(F)F)ccc2Oc2ccc(-c3ccnc(N4CC[C@H](O)C4)c3)cc21,27.1%
18,CC(=O)Nc1ccc(NC(=O)Nc2cccc(-c3nc(-c4ccc(NC(=O)c5cccs5)cc4Cl)no3)c2)cc1C(F)(F)F,-66% (active)
19,Fc1ccc(-c2cc3nc(C(Cl)Cl)nc(-c4cccs4)n3n2)cc1,32%
20,CS(=O)(=O)c1nccc(-c2c(-c3ccc(F)c(OCc4ccc(F)cc4)c3)nc3sccn23)n1,110%

# Reference: PubChem BioAssay (NCI)
